Columns and labels:
Assay in all cases: log2 ratio of Biotin-Ahx-Ub-VS probe labelling (fragment/DMSO); higher = less target engagement (more negative = stronger competition), active = hit call of the paper (q ≤ 0.05, log2 ratio ≤ -1)
Settings in all cases: compound concentration: 200 uM; treatment time: 3 h
[1] = molecular target: T1, OTUD6B (UniProt Q8N6M0)
T1 sequence (whole entry): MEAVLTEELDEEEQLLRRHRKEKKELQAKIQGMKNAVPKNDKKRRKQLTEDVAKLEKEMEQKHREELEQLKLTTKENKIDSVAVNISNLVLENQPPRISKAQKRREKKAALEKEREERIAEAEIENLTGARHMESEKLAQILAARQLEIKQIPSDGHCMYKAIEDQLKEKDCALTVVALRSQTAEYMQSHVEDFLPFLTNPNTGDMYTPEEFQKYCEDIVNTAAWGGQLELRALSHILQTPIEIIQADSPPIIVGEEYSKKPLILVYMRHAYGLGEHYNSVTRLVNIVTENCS
In short: (§1)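 HEK293T lysate (495 µg per sample, in Tris/CHAPS/IGEPAL buffer with protease inhibitors) was exposed in triplicate for 3 h to fragment at 200 µM or to vehicle, then to Biotin-Ahx-Ub-VS at 0.5 µM final for 1 h. Labelled DUBs were enriched on NeutrAvidin, digested with LysC and trypsin, and analysed by diaPASEF LC-MS/MS. Spectronaut label-free quantities were normalised to the global median, and values are average log2 ratios of fragment over vehicle from an unpaired t-test. Only proteins with ≥2 unique peptides were used.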

[2] = molecular target: T2, OTUD7B (UniProt Q6GQQ9)
T2 sequence (whole entry): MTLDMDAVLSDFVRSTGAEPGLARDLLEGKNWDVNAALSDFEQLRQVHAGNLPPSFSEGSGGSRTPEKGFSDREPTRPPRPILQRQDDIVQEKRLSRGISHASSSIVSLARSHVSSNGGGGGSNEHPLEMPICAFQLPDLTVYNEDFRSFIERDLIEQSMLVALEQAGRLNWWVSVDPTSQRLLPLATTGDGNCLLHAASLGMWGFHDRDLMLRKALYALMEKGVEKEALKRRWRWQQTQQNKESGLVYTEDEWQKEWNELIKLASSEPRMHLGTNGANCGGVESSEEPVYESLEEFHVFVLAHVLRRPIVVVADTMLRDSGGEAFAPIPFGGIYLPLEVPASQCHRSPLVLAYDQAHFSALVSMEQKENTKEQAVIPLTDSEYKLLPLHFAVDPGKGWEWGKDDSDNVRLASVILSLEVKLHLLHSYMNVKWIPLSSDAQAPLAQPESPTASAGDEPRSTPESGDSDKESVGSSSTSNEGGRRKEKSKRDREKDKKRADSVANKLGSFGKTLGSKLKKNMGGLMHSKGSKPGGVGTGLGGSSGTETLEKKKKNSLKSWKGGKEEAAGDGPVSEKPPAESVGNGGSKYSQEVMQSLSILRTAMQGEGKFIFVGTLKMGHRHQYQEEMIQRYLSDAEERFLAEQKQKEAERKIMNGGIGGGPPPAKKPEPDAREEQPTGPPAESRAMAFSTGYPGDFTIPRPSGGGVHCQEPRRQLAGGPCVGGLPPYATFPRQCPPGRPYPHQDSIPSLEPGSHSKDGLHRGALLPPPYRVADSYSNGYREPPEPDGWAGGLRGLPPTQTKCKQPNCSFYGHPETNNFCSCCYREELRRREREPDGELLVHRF
In short: as §1

[3] = molecular target: PRPF8 (UniProt Q6P2Q9)
In short: as §1

[4] = molecular target: T3, PSMD7 (UniProt P51665)
T3 sequence (whole entry): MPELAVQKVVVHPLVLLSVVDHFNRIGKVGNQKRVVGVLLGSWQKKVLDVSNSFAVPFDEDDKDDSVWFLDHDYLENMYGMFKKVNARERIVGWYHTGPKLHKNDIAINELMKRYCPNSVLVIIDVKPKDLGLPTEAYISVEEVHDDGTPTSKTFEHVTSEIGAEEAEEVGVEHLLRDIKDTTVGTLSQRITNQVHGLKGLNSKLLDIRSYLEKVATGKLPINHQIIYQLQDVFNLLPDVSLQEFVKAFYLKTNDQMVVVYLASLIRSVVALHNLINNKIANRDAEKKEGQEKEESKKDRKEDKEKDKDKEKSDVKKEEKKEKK
In short: as §1

[5] = molecular target: UCHL1 (UniProt P09936)
In short: as §1

[6] = molecular target: T4, UCHL3 (UniProt P15374)
T4 sequence (whole entry): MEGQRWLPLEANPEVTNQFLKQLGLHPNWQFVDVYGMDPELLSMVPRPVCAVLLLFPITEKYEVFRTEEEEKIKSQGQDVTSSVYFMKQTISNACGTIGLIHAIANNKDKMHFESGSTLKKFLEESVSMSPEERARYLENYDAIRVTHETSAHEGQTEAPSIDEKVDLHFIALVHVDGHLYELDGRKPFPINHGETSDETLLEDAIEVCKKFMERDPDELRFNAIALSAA
In short: as §1

[7] = molecular target: T5, UCHL5 (UniProt Q9Y5K5)
T5 sequence (whole entry): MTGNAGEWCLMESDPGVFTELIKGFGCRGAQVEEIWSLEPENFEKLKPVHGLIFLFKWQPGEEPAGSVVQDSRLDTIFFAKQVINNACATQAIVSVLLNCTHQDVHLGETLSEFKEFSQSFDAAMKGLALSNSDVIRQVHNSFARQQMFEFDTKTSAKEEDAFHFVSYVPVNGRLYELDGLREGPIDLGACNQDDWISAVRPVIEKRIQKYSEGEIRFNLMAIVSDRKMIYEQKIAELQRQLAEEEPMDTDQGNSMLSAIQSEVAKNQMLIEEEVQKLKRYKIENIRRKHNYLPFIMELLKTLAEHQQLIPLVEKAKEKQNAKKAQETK
In short: as §1

[8] = molecular target: USP10 (UniProt Q14694)
In short: as §1

[9] = molecular target: T6, USP15 (UniProt Q9Y4E8)
T6 sequence (whole entry): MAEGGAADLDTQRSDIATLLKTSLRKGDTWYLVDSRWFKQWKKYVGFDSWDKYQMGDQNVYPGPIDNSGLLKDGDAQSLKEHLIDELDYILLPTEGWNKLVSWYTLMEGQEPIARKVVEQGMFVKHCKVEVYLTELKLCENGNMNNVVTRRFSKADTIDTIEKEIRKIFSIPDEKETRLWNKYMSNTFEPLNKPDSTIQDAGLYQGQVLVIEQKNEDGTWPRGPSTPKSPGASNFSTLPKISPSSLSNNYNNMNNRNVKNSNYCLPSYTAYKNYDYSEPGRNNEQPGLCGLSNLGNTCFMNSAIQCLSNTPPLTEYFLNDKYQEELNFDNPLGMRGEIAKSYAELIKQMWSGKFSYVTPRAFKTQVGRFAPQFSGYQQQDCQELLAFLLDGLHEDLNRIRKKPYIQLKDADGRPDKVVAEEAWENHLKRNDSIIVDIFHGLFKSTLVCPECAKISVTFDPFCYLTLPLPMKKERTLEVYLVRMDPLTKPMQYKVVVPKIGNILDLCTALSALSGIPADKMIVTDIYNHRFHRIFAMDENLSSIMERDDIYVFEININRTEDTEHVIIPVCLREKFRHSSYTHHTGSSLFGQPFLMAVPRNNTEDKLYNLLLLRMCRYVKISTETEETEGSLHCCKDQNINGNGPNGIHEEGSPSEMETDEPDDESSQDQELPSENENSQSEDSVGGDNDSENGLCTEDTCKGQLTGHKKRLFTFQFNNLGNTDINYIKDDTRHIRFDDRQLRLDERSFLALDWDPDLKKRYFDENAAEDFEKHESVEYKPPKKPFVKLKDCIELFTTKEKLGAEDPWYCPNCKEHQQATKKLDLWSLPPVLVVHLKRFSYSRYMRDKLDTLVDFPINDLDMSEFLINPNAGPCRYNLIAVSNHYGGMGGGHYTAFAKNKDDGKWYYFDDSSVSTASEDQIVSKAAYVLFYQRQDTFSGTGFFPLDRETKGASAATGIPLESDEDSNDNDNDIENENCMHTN
In short: as §1

[10] = molecular target: USP16 (UniProt Q9Y5T5)
In short: as §1

Measured: log2 ratio of Biotin-Ahx-Ub-VS probe labelling

USP10, sequence (Q14694 whole entry): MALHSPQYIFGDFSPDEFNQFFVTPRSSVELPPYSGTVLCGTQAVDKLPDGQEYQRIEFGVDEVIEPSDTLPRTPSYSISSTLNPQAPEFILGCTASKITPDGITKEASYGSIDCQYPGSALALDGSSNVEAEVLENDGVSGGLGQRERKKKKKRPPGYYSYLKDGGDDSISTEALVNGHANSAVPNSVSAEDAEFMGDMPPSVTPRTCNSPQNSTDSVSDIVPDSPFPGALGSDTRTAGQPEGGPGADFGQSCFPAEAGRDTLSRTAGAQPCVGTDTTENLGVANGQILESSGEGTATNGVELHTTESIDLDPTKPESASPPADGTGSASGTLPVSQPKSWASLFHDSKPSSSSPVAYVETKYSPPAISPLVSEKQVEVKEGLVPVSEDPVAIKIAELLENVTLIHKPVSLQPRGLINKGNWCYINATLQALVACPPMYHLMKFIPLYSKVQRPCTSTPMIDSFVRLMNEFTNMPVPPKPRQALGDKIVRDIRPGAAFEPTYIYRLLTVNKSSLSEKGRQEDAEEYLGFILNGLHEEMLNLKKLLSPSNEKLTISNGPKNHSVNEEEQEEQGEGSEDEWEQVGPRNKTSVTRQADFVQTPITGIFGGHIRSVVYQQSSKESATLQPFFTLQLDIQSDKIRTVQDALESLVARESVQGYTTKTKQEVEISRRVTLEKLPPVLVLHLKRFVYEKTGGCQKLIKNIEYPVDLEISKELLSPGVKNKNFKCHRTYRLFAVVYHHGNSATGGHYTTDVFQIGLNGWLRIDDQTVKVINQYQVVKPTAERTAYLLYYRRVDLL
UCHL1, sequence (P09936 whole entry, looked up): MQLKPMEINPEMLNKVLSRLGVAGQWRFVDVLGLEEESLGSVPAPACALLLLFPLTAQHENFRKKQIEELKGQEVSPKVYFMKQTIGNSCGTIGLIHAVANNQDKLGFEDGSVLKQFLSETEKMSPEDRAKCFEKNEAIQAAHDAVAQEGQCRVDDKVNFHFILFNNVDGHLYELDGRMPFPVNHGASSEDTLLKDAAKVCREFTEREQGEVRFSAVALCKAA
USP16, sequence (Q9Y5T5 whole entry, looked up): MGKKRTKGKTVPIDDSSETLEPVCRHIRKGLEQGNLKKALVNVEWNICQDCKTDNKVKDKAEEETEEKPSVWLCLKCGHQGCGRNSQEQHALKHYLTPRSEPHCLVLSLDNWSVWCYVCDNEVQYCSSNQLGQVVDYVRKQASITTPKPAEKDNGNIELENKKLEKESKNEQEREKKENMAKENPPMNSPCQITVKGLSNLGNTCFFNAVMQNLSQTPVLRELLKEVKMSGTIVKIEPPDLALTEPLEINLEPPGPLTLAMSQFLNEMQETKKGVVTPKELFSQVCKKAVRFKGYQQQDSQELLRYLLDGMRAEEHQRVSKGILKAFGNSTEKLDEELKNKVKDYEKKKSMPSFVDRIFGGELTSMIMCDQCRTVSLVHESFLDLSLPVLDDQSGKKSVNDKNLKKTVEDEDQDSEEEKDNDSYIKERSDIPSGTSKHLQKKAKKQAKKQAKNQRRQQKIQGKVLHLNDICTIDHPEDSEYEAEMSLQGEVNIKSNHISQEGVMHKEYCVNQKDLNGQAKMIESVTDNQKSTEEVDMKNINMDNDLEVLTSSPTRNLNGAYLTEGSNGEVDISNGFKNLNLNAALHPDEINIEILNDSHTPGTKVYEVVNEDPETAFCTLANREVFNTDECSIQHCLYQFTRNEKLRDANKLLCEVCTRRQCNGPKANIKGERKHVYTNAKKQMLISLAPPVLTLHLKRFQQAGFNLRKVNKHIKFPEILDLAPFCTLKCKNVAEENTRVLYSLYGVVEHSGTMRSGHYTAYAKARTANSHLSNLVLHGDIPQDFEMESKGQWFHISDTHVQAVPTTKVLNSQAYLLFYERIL

Cc1nnc(C(NC(=O)CCl)c2ccccc2)n1C (stereo not given)
inactive: [1] 0.622 | [2] 0.355 | [3] -0.283 | [4] 0.357 | [5] 0.102 | [6] 0.364 | [7] 0.534 | [8] 0.157 | [9] 0.629 | [10] -0.384

From the supplement of paper PMC11732987, “Enantioselective OTUD7B fragment discovery through chemoproteomics screening and high-throughput optimisation” (Communications Chemistry, 2025)
